{"source": "the supplement of paper PMC4466140"}
{"molecular_target": "AgAbp1", "experiment": "SPOT peptide array binding signal intensity (averaged, normalized) (arbitrary units (background-subtracted, floor 0; scale differs between SH3 domains)); higher = stronger binding of the SH3 domain to the peptide", "outline": "(§1)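 GST-SH3 fusions from four yeast species, purified on glutathione Sepharose, were incubated at 10 μg/ml overnight at 4°C on membranes of synthetic 15-mer peptides in which cysteines were replaced with serines. Binding signal is the normalized, background-subtracted spot intensity averaged over replicates, in domain-specific arbitrary units.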"}
{"binder": "NFKRLLPRDPSEKSS", "SPOT peptide array binding signal intensity": 1}
{"molecular_target": "AgBbc1", "experiment": "SPOT peptide array binding signal intensity (averaged, normalized) (arbitrary units (background-subtracted, floor 0; scale differs between SH3 domains)); higher = stronger binding of the SH3 domain to the peptide", "outline": "as §1"}
{"binder": "NFKRLLPRDPSEKSS", "SPOT peptide array binding signal intensity": 0.75}
{"molecular_target": "AgBem1-D1", "experiment": "SPOT peptide array binding signal intensity (averaged, normalized) (arbitrary units (background-subtracted, floor 0; scale differs between SH3 domains)); higher = stronger binding of the SH3 domain to the peptide", "outline": "as §1"}
{"binder": "NFKRLLPRDPSEKSS", "SPOT peptide array binding signal intensity": 105}
{"molecular_target": "AgBzz1-D1", "experiment": "SPOT peptide array binding signal intensity (averaged, normalized) (arbitrary units (background-subtracted, floor 0; scale differs between SH3 domains)); higher = stronger binding of the SH3 domain to the peptide", "outline": "as §1"}
{"binder": "NFKRLLPRDPSEKSS", "SPOT peptide array binding signal intensity": 6}
{"molecular_target": "AgBzz1-D2", "experiment": "SPOT peptide array binding signal intensity (averaged, normalized) (arbitrary units (background-subtracted, floor 0; scale differs between SH3 domains)); higher = stronger binding of the SH3 domain to the peptide", "outline": "as §1"}
{"binder": "NFKRLLPRDPSEKSS", "SPOT peptide array binding signal intensity": 35}
{"molecular_target": "AgCyk3", "experiment": "SPOT peptide array binding signal intensity (averaged, normalized) (arbitrary units (background-subtracted, floor 0; scale differs between SH3 domains)); higher = stronger binding of the SH3 domain to the peptide", "outline": "as §1"}
{"binder": "NFKRLLPRDPSEKSS", "SPOT peptide array binding signal intensity": 0.5}
{"molecular_target": "AgFus1", "experiment": "SPOT peptide array binding signal intensity (averaged, normalized) (arbitrary units (background-subtracted, floor 0; scale differs between SH3 domains)); higher = stronger binding of the SH3 domain to the peptide", "outline": "as §1"}
{"binder": "NFKRLLPRDPSEKSS", "SPOT peptide array binding signal intensity": 311}
{"molecular_target": "AgHof1", "experiment": "SPOT peptide array binding signal intensity (averaged, normalized) (arbitrary units (background-subtracted, floor 0; scale differs between SH3 domains)); higher = stronger binding of the SH3 domain to the peptide", "outline": "as §1"}
{"binder": "NFKRLLPRDPSEKSS", "SPOT peptide array binding signal intensity": 32}
{"molecular_target": "AgHse1", "experiment": "SPOT peptide array binding signal intensity (averaged, normalized) (arbitrary units (background-subtracted, floor 0; scale differs between SH3 domains)); higher = stronger binding of the SH3 domain to the peptide", "outline": "as §1"}
{"binder": "NFKRLLPRDPSEKSS", "SPOT peptide array binding signal intensity": 2610}
{"molecular_target": "AgLsb1", "experiment": "SPOT peptide array binding signal intensity (averaged, normalized) (arbitrary units (background-subtracted, floor 0; scale differs between SH3 domains)); higher = stronger binding of the SH3 domain to the peptide", "outline": "as §1"}
{"binder": "NFKRLLPRDPSEKSS", "SPOT peptide array binding signal intensity": 2.5}
{"molecular_target": "AgLsb4", "experiment": "SPOT peptide array binding signal intensity (averaged, normalized) (arbitrary units (background-subtracted, floor 0; scale differs between SH3 domains)); higher = stronger binding of the SH3 domain to the peptide", "outline": "as §1"}
{"binder": "NFKRLLPRDPSEKSS", "SPOT peptide array binding signal intensity": 50}
{"molecular_target": "AgMyo5", "experiment": "SPOT peptide array binding signal intensity (averaged, normalized) (arbitrary units (background-subtracted, floor 0; scale differs between SH3 domains)); higher = stronger binding of the SH3 domain to the peptide", "outline": "as §1"}
{"binder": "NFKRLLPRDPSEKSS", "SPOT peptide array binding signal intensity": 1}
{"molecular_target": "AgNbp2", "experiment": "SPOT peptide array binding signal intensity (averaged, normalized) (arbitrary units (background-subtracted, floor 0; scale differs between SH3 domains)); higher = stronger binding of the SH3 domain to the peptide", "outline": "as §1"}
{"binder": "NFKRLLPRDPSEKSS", "SPOT peptide array binding signal intensity": "≤ 0"}
{"molecular_target": "AgRvs167", "experiment": "SPOT peptide array binding signal intensity (averaged, normalized) (arbitrary units (background-subtracted, floor 0; scale differs between SH3 domains)); higher = stronger binding of the SH3 domain to the peptide", "outline": "as §1"}
{"binder": "NFKRLLPRDPSEKSS", "SPOT peptide array binding signal intensity": 2}
{"molecular_target": "AgSho1", "experiment": "SPOT peptide array binding signal intensity (averaged, normalized) (arbitrary units (background-subtracted, floor 0; scale differs between SH3 domains)); higher = stronger binding of the SH3 domain to the peptide", "outline": "as §1"}
{"binder": "NFKRLLPRDPSEKSS", "SPOT peptide array binding signal intensity": 99.5}
{"molecular_target": "AgSla1-D1-D2", "experiment": "SPOT peptide array binding signal intensity (averaged, normalized) (arbitrary units (background-subtracted, floor 0; scale differs between SH3 domains)); higher = stronger binding of the SH3 domain to the peptide", "outline": "as §1"}
{"binder": "NFKRLLPRDPSEKSS", "SPOT peptide array binding signal intensity": 15.5}
{"molecular_target": "AgSla1-D3", "experiment": "SPOT peptide array binding signal intensity (averaged, normalized) (arbitrary units (background-subtracted, floor 0; scale differs between SH3 domains)); higher = stronger binding of the SH3 domain to the peptide", "outline": "as §1"}
{"binder": "NFKRLLPRDPSEKSS", "SPOT peptide array binding signal intensity": 5.5}
{"molecular_target": "CaAbp1-D1", "experiment": "SPOT peptide array binding signal intensity (averaged, normalized) (arbitrary units (background-subtracted, floor 0; scale differs between SH3 domains)); higher = stronger binding of the SH3 domain to the peptide", "outline": "as §1"}
{"binder": "NFKRLLPRDPSEKSS", "SPOT peptide array binding signal intensity": 126}
{"molecular_target": "CaAbp1-D2", "experiment": "SPOT peptide array binding signal intensity (averaged, normalized) (arbitrary units (background-subtracted, floor 0; scale differs between SH3 domains)); higher = stronger binding of the SH3 domain to the peptide", "outline": "as §1"}
{"binder": "NFKRLLPRDPSEKSS", "SPOT peptide array binding signal intensity": 30}
{"molecular_target": "CaBbc1", "experiment": "SPOT peptide array binding signal intensity (averaged, normalized) (arbitrary units (background-subtracted, floor 0; scale differs between SH3 domains)); higher = stronger binding of the SH3 domain to the peptide", "outline": "as §1"}
{"binder": "NFKRLLPRDPSEKSS", "SPOT peptide array binding signal intensity": "≤ 0"}
{"molecular_target": "CaBem1-D1", "experiment": "SPOT peptide array binding signal intensity (averaged, normalized) (arbitrary units (background-subtracted, floor 0; scale differs between SH3 domains)); higher = stronger binding of the SH3 domain to the peptide", "outline": "as §1"}
{"binder": "NFKRLLPRDPSEKSS", "SPOT peptide array binding signal intensity": "≤ 0"}
{"molecular_target": "CaBzz1-D1", "experiment": "SPOT peptide array binding signal intensity (averaged, normalized) (arbitrary units (background-subtracted, floor 0; scale differs between SH3 domains)); higher = stronger binding of the SH3 domain to the peptide", "outline": "as §1"}
{"binder": "NFKRLLPRDPSEKSS", "SPOT peptide array binding signal intensity": "≤ 0"}
{"molecular_target": "CaBzz1-D2", "experiment": "SPOT peptide array binding signal intensity (averaged, normalized) (arbitrary units (background-subtracted, floor 0; scale differs between SH3 domains)); higher = stronger binding of the SH3 domain to the peptide", "outline": "as §1"}
{"binder": "NFKRLLPRDPSEKSS", "SPOT peptide array binding signal intensity": 17.8}
{"molecular_target": "CaCyk3", "experiment": "SPOT peptide array binding signal intensity (averaged, normalized) (arbitrary units (background-subtracted, floor 0; scale differs between SH3 domains)); higher = stronger binding of the SH3 domain to the peptide", "outline": "as §1"}
{"binder": "NFKRLLPRDPSEKSS", "SPOT peptide array binding signal intensity": "≤ 0"}
{"molecular_target": "CaFus1", "experiment": "SPOT peptide array binding signal intensity (averaged, normalized) (arbitrary units (background-subtracted, floor 0; scale differs between SH3 domains)); higher = stronger binding of the SH3 domain to the peptide", "outline": "as §1"}
{"binder": "NFKRLLPRDPSEKSS", "SPOT peptide array binding signal intensity": 970}
{"molecular_target": "CaHof1", "experiment": "SPOT peptide array binding signal intensity (averaged, normalized) (arbitrary units (background-subtracted, floor 0; scale differs between SH3 domains)); higher = stronger binding of the SH3 domain to the peptide", "outline": "as §1"}
{"binder": "NFKRLLPRDPSEKSS", "SPOT peptide array binding signal intensity": 0.5}
{"molecular_target": "CaHse1", "experiment": "SPOT peptide array binding signal intensity (averaged, normalized) (arbitrary units (background-subtracted, floor 0; scale differs between SH3 domains)); higher = stronger binding of the SH3 domain to the peptide", "outline": "as §1"}
{"binder": "NFKRLLPRDPSEKSS", "SPOT peptide array binding signal intensity": 81}
{"molecular_target": "CaLsb1", "experiment": "SPOT peptide array binding signal intensity (averaged, normalized) (arbitrary units (background-subtracted, floor 0; scale differs between SH3 domains)); higher = stronger binding of the SH3 domain to the peptide", "outline": "as §1"}
{"binder": "NFKRLLPRDPSEKSS", "SPOT peptide array binding signal intensity": 0.5}
{"molecular_target": "CaLsb4", "experiment": "SPOT peptide array binding signal intensity (averaged, normalized) (arbitrary units (background-subtracted, floor 0; scale differs between SH3 domains)); higher = stronger binding of the SH3 domain to the peptide", "outline": "as §1"}
{"binder": "NFKRLLPRDPSEKSS", "SPOT peptide array binding signal intensity": "≤ 0"}
{"molecular_target": "CaMyo5", "experiment": "SPOT peptide array binding signal intensity (averaged, normalized) (arbitrary units (background-subtracted, floor 0; scale differs between SH3 domains)); higher = stronger binding of the SH3 domain to the peptide", "outline": "as §1"}
{"binder": "NFKRLLPRDPSEKSS", "SPOT peptide array binding signal intensity": 7}
{"molecular_target": "CaNbp2", "experiment": "SPOT peptide array binding signal intensity (averaged, normalized) (arbitrary units (background-subtracted, floor 0; scale differs between SH3 domains)); higher = stronger binding of the SH3 domain to the peptide", "outline": "as §1"}
{"binder": "NFKRLLPRDPSEKSS", "SPOT peptide array binding signal intensity": 286}
{"molecular_target": "CaRvs167", "experiment": "SPOT peptide array binding signal intensity (averaged, normalized) (arbitrary units (background-subtracted, floor 0; scale differs between SH3 domains)); higher = stronger binding of the SH3 domain to the peptide", "outline": "as §1"}
{"binder": "NFKRLLPRDPSEKSS", "SPOT peptide array binding signal intensity": 6.33}
{"molecular_target": "CaRvs167-3", "experiment": "SPOT peptide array binding signal intensity (averaged, normalized) (arbitrary units (background-subtracted, floor 0; scale differs between SH3 domains)); higher = stronger binding of the SH3 domain to the peptide", "outline": "as §1"}
{"binder": "NFKRLLPRDPSEKSS", "SPOT peptide array binding signal intensity": 31.5}
{"molecular_target": "CaSho1", "experiment": "SPOT peptide array binding signal intensity (averaged, normalized) (arbitrary units (background-subtracted, floor 0; scale differs between SH3 domains)); higher = stronger binding of the SH3 domain to the peptide", "outline": "as §1"}
{"binder": "NFKRLLPRDPSEKSS", "SPOT peptide array binding signal intensity": 340}
{"molecular_target": "CaSla1-D1-D2", "experiment": "SPOT peptide array binding signal intensity (averaged, normalized) (arbitrary units (background-subtracted, floor 0; scale differs between SH3 domains)); higher = stronger binding of the SH3 domain to the peptide", "outline": "as §1"}
{"binder": "NFKRLLPRDPSEKSS", "SPOT peptide array binding signal intensity": "≤ 0"}
{"molecular_target": "CaSla1-D3", "experiment": "SPOT peptide array binding signal intensity (averaged, normalized) (arbitrary units (background-subtracted, floor 0; scale differs between SH3 domains)); higher = stronger binding of the SH3 domain to the peptide", "outline": "as §1"}
{"binder": "NFKRLLPRDPSEKSS", "SPOT peptide array binding signal intensity": 1}
{"molecular_target": "ScAbp1", "experiment": "SPOT peptide array binding signal intensity (averaged, normalized) (arbitrary units (background-subtracted, floor 0; scale differs between SH3 domains)); higher = stronger binding of the SH3 domain to the peptide", "outline": "as §1"}
{"binder": "NFKRLLPRDPSEKSS", "SPOT peptide array binding signal intensity": 66.5}
